This is an account of results in PubChem BioAssay (NCI).

Among the test systems are NCI-H23 lung; NCI-H226 lung; NCI-H322M lung; HOP-62 NSCLC; NCI-H460 lung; HOP-92 NSCLC; NCI-H522 lung; A549/ATCC NSCLC; 786-0 renal; COLO 205 colon; DU-145 prostate; K-562 leukemia; MALME-3M melanoma; MDA-MB-231 breast; SF-268 CNS; SF-295 CNS; SF-539 CNS; UACC-257 melanoma; M14 melanoma.
What all share (assay): NCI-60 one-dose screen, 48 h (100 = growth as untreated, 0 = no growth, -100 = all killed)
Settings in all cases: 10 µM unless noted

This is part of a sample that, as a whole, favours compounds with a hit. Of some 83,000 tested, about 20% had one in any assay.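 How to read the values: 0–100, growth inhibition (40 = 60% inhibited); 0, no net growth; -100 to 0, cell death (-40 = 40% of starting cells died; -100 = all dead).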 Values without a mark were called inactive. Calls of active or inactive are those of the source. Rule for the calls: active = growth percent below 10; inactive = the rest.

For `Clc1ccc(N2N=C(c3cccc(Nc4ccncc4)c3)CC2c2ccc3c(c2)OCO3)cc1` (stereo not drawn), the growth in the assay with NCI-H23 lung is 83.6%; in the assay on NCI-H226 lung, 82.5%; in the assay on NCI-H322M lung, 68.6%; in the assay with HOP-62 NSCLC, 42.4%; with NCI-H460 lung, -65.4% (active); in the assay with HOP-92 NSCLC it was 47.9%. The growth was 57.2% with NCI-H522 lung; 36.4% with A549/ATCC NSCLC; 56.9% in the assay on 786-0 renal; -52.8% (active) in the assay on COLO 205 colon; 41.9% in the assay with DU-145 prostate; 5.23% (active) in the assay with K-562 leukemia. Moreover, the growth with MALME-3M melanoma was 25.5%; in the assay on MDA-MB-231 breast, 37.8%; with SF-268 CNS, 63.1%; in the assay on SF-295 CNS it was 39%; in the assay with SF-539 CNS, 81.9%; in the assay on UACC-257 melanoma, 86%. Also, the growth in the assay with M14 melanoma was -52.4% (active).
On to `COc1ccc(-c2nn(Cc3ccccc3)c3c2-c2oncc2CC3)cc1OC`, for which the growth was 105% in the assay on NCI-H23 lung; 131% in the assay with NCI-H226 lung; 112% with NCI-H322M lung; 120% with HOP-62 NSCLC; 95.6% in the assay with NCI-H460 lung; 49.4% in the assay with HOP-92 NSCLC. Also, the growth was 98.9% in the assay with NCI-H522 lung; 96.8% in the assay on A549/ATCC NSCLC; 97.8% in the assay with 786-0 renal; 136% with COLO 205 colon; 97.4% in the assay with DU-145 prostate; 90.5% in the assay on K-562 leukemia. In addition, the growth in the assay on MALME-3M melanoma was 138%; in the assay on MDA-MB-231 breast, 77.8%; in the assay on SF-268 CNS it was 104%; with SF-295 CNS, 96.5%; in the assay on SF-539 CNS it was 93.3%; in the assay with UACC-257 melanoma, 89.9%. In addition, in the assay on M14 melanoma, the growth is 127%.
Turning to `CCCCCCCCCCN=C(N)N=C(N)N`, the growth in the assay on NCI-H23 lung is 29.4%; with NCI-H226 lung, 47.4%; in the assay on NCI-H322M lung it was 80.9%; in the assay with HOP-62 NSCLC, 50.6%; with NCI-H460 lung, 40.6%; in the assay on HOP-92 NSCLC, 21.2%. Moreover, the growth was 53% in the assay with NCI-H522 lung; 70.1% with A549/ATCC NSCLC; 26.2% in the assay on 786-0 renal; 32% in the assay on COLO 205 colon; 79.1% in the assay with DU-145 prostate; 21.3% with K-562 leukemia. Besides, the growth in the assay with MALME-3M melanoma was 30.4%; in the assay with MDA-MB-231 breast, 38.8%; in the assay with SF-268 CNS, 33.1%; with SF-295 CNS, 42.8%; with SF-539 CNS, 58.5%; in the assay on UACC-257 melanoma it was 48.5%. In addition, the growth in the assay with M14 melanoma is 48.2%.
On to `O=C1Nc2c(ccc(Cl)c2Cl)/C1=C/c1ccc([N+](=O)[O-])cc1`, for which the growth with NCI-H23 lung is 91.3%; in the assay with NCI-H226 lung, 159%; with NCI-H322M lung, 84.9%; with HOP-62 NSCLC, 90.6%; in the assay with NCI-H460 lung, 107%; in the assay with HOP-92 NSCLC it was 95.5%. In addition, the growth was 88.7% with NCI-H522 lung; 29.2% in the assay with A549/ATCC NSCLC; 59.7% in the assay with 786-0 renal; 114% in the assay with COLO 205 colon; 108% in the assay on DU-145 prostate; 89.5% with K-562 leukemia. The growth is 84.4% with MALME-3M melanoma; 94.2% with MDA-MB-231 breast; 93.3% in the assay with SF-268 CNS; 76.7% with SF-295 CNS; 95.4% with SF-539 CNS; 72% in the assay with UACC-257 melanoma. The growth with M14 melanoma was 104%.
As to `O=C1NC(=O)C(=Cc2cn(Cc3ccccn3)c3ccccc23)C(=O)N1`, the growth was 103% with NCI-H23 lung; 79.7% with NCI-H226 lung; 105% with NCI-H322M lung; 92.7% in the assay on HOP-62 NSCLC; 11.9% with NCI-H460 lung; 95.8% in the assay with HOP-92 NSCLC. Further, the growth was 92.6% with NCI-H522 lung; 76.3% in the assay on A549/ATCC NSCLC; 100% with 786-0 renal; 54.4% with COLO 205 colon; 110% in the assay on DU-145 prostate; 76.4% in the assay with K-562 leukemia. In addition, the growth in the assay with MALME-3M melanoma was 101%; in the assay with MDA-MB-231 breast, 108%; in the assay with SF-268 CNS it was 93.7%; with SF-295 CNS, 79.5%; with SF-539 CNS it was 94.5%; in the assay with UACC-257 melanoma, 103%. The growth in the assay with M14 melanoma is 99.7%.
In the case of `CCCCCCCCCCCCCCCC(=O)OC[C@@]1(O)C[C@@]23CC[C@@H]4C(C)(C)CCC[C@@]4(C)[C@@H]2CC[C@H]1C3`, the growth in the assay with NCI-H23 lung was 102%; in the assay on NCI-H226 lung, 98.3%; with NCI-H322M lung it was 114%; in the assay with HOP-62 NSCLC, 106%; in the assay with NCI-H460 lung, 98.4%; with HOP-92 NSCLC, 117%. Besides, the growth in the assay on NCI-H522 lung is 89.3%; with A549/ATCC NSCLC, 103%; with 786-0 renal, 27.9%; with COLO 205 colon, 112%; in the assay on DU-145 prostate, 108%; with K-562 leukemia it was 59.3%. Also, the growth in the assay on MALME-3M melanoma was 112%; with MDA-MB-231 breast, 96%; in the assay with SF-268 CNS, 110%; with SF-295 CNS, 111%; in the assay on SF-539 CNS, 108%; in the assay with UACC-257 melanoma, 104%. The growth in the assay with M14 melanoma was -51.8% (active).
For the compound `Fc1ccc2nc3c(cc2c1)CSc1nnc(-c2ccc[nH]c2=S)n1N3`, the growth was 92.7% in the assay with NCI-H23 lung; 93.3% in the assay on NCI-H226 lung; 106% in the assay on NCI-H322M lung; 93.3% in the assay with HOP-62 NSCLC; 105% in the assay on NCI-H460 lung; 78.1% in the assay on HOP-92 NSCLC. The growth with NCI-H522 lung was 86.8%; with A549/ATCC NSCLC it was 108%; with 786-0 renal it was 89.7%; in the assay with COLO 205 colon it was 115%; with DU-145 prostate, 114%; in the assay with K-562 leukemia it was 106%. The growth is 112% in the assay on MALME-3M melanoma; 94.4% with MDA-MB-231 breast; 98.7% with SF-268 CNS; 105% in the assay with SF-295 CNS; 95.7% with SF-539 CNS; 105% in the assay on UACC-257 melanoma. Also, the growth in the assay on M14 melanoma was 99%.
